“And” between values parts separate entries of the source, which are not always exact repeats. Identical values can stand only once. About 79,000 compounds went through this panel and 15% of them were active in at least one assay; those are over-represented in the sample as a whole. Values without a mark were called inactive. The source made the active and inactive calls. No stated cut-off is given here; in the data, active means growth inhibition above about 70%; inactive means the rest.
Key:
[1] = NCI Yeast Anticancer Drug Screen. Data for the rad50 strain (AID 155);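 further: 0% = growth of vehicle-only cultures of the same strain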; conditions: S. cerevisiae rad50 strain growth inhibition, hits give high values; at 50.0 µM unless noted
Procedure, shortened: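 Growth of the mutant yeast was measured after compound exposure and referenced to vehicle-treated cultures.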

[2] = NCI Yeast Anticancer Drug Screen. Data for the mec2-1 strain (AID 157); conditions: S. cerevisiae mec2-1 strain, hits give high values; at 50.0 µM unless noted
Procedure, shortened: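 mec2-1 yeast strain, carrying an alteration in DNA damage repair or cell cycle control, was exposed to compounds; growth inhibition was measured relative to vehicle-treated controls.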

[3] = NCI Yeast Anticancer Drug Screen. Data for the sgs1 mgt1 strain (AID 161);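 further: 0% = growth of cultures given vehicle only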; conditions: S. cerevisiae sgs1 mgt1 strain, hits give high values; at 50.0 µM unless noted
Procedure, shortened: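 Compounds are added to genetically altered yeast, and growth is compared with cultures given vehicle alone to give percent inhibition.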

[4] = NCI Yeast Anticancer Drug Screen. Data for the cln2 rad14 strain (AID 165);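 further: 0% = growth equal to vehicle treated cultures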; conditions: S. cerevisiae cln2 rad14 strain, hits give high values; at 50.0 µM unless noted
Procedure, shortened: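 Yeast carrying cln2 and rad14 alterations (cell cycle control and DNA damage repair) were exposed to compounds. Growth inhibition was measured against vehicle-treated controls.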

[5] = NCI Yeast Anticancer Drug Screen. Data for the bub3 strain (AID 167); conditions: S. cerevisiae bub3 mutant strain, hits give high values; at 50.0 µM unless noted
Procedure, shortened: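 Whole-cell yeast assay. The mutant strain was incubated with compounds, and growth inhibition was determined by comparison with vehicle-treated cells.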

[6] = NCI Yeast Anticancer Drug Screen. Data for the mlh1 rad18 strain (AID 175); conditions: S. cerevisiae mlh1 rad18 strain growth inhibition, hits give high values; at 50.0 µM unless noted
Procedure, shortened: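 Growth inhibition of the yeast strain was measured after compound exposure and expressed relative to vehicle-treated controls. The strain carries defined defects in DNA damage repair.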

Row | Structure (SMILES) | growth inhibition [1] | growth inhibition [2] | growth inhibition [3] | growth inhibition [4] | growth inhibition [5] | growth inhibition [6]
1 | Clc1ccc(/C=C/c2nc(Cl)c(-c3ccc(Cl)cc3)c(Cl)n2)cc1 | -15.2% | -18.8% | -3.1% | 14.3% | -23.8% | 5.3%
2 | COc1cc(/C=C/C(=O)c2sc(Nc3ccccc3)nc2C)ccc1O | 27.8% | 2.8% | 13.2% | 0.85% | 19% | 28%
3 | COc1ccc(OC)c(NC(=O)C(=O)C(C(C)=O)c2nc3ccc(Cl)cc3[nH]c2=O)c1 (centres undefined) | -12.8% | 7.75% | -15.5% | 12% | 2.5% | -7.35%
4 | N/N=C1\C(=O)N(c2ccc(Cl)c(Cl)c2)C(=O)C1C(=O)Nc1ccc(Cl)c(Cl)c1 (centres undefined) | -7.35% | -19.4% | -20.6% | -16.4% | -29.6% | -31.1%
5 | O=C(O)CN(CCCN(CC(=O)O)CC(=O)O)CC(=O)O | -5% | 0.85% | -2.5% | -14% | -7.4% | -30.2%
6 | Cc1ccc2cc(-c3ccccc3)[nH]c2c1 | -15.3% | -11.2% | -13.6% | -13.4% | -33.6% | -55%
7 | CSC1N=CNc2c1sc(=S)n2-c1ccccc1 (centres undefined) | -20.8% | 7.75% | 15.9% | -3.9% | -2.85% | -1.85%
8 | CC(=O)OCCOc1ccc2c(c1)OCO2 | 3.2% | -1.2% | 4.95% | -23.6% | -1.75% | 30.7%
9 | COc1ccccc1N=Nc1c(O)n(-c2ccccc2OC)c(=S)n(-c2ccccc2)c1=O | 40.8% | -3.45% | 31.9% | -13.4% | -2.5% | 16.9%
10 | CCOCC(Br)C(OCC)OCC (centres undefined) | 19.2% | -6.65% | 8.15% | 20.9% | 0.45% | 26.1%
11 | N#Cc1ccc(Nc2cnc3cc(N)ccc3n2)cc1 | 38.6% | -10.2% | 13.6% | 18% | 12.8% | 34.6%
12 | O=C(COc1ccc(Cl)cc1)N1CCN(C(=O)COc2ccc(Cl)cc2)c2ccccc21 | 11.7% | 3.05% | 23.9% | 11.1% | 11.6% | -1.05%
13 | Brc1ccc(SSc2ccc(Br)cc2)cc1 | -12.8% and 3.2% | 13.1% and -10.3% | 3.45% and 5.3% | -18.4% and -5.5% | -3.15% and 9.8% | 18.8% and 2.65%
14 | C=C1N(C=O)C(C)(C)N(O)C1(C)C | 16.7% | 15.7% | 15.6% | 28.1% | 12.2% | 10.9%
15 | COC(=O)c1cc(Cl)ccc1OCC(=O)Nc1ccccc1 | -6.3% | -2.5% | 13.4% | -8.2% | -6.55% | -29.1%
16 | O=C(CC1SC(=Nc2ccccc2Cl)NC1=O)Nc1ccc(Cl)cc1Cl (centres undefined) | -9.8% | -14.8% | -15.9% | 17.7% | -6.55% | 9.7%
17 | O=C(/C=C/c1ccccc1)c1ccccc1 | -1.8% and -29.8% | 10.3% and -6.35% | -8.65% and -18.8% | -41% and -36.2% | 21.7% and 1.7% | 14.3% and -22.3%
18 | C=CCC(O)CCCCC (centres undefined) | -0.4% | -22.8% | 15.8% | 20.7% | -11.3% | -23.4%
19 | CC(=O)Nc1ccc(NC(=O)NCCCCCCNC(=O)Nc2ccc(NC(C)=O)cc2)cc1 | -1.5% | 2.7% | -21.6% | -20.6% | -1.7% | 5.5%
20 | COc1cc(CC(=O)C(=O)O)ccc1O | 0.85% | -2.95% | 4.35% | -14.7% | 2.2% | -1.95%

Row | Structure (SMILES) | growth inhibition [1] | growth inhibition [2] | growth inhibition [3] | growth inhibition [4] | growth inhibition [5] | growth inhibition [6]
21 | CCCSCCC(NC(=O)c1ccccc1)C(=O)O (centres undefined) | -14.6% | -10% | -10.1% | -12.9% | -15.2% | -26.4%
22 | CNC(=S)C#N | -21.8% | -14.4% | -15.3% | 11.9% | -13% | 0.1%
23 | C=CCNC1=C(NC(C)=O)C(=O)c2ccccc2C1=O | 16.1% | 0.95% | 4.8% | -31.2% | 28.6% | 12.4%
24 | O=c1cc2ccccc2nn1-c1ccccc1Cl | 26.1% | 6.4% | 37.6% | 36.5% | 25.3% | 34.5%
25 | O=C(Cc1nc2ccccc2o1)C(=O)Nc1ccccc1C(F)(F)F | -16.5% | -4.9% | -2.8% | 7.2% | 2.75% | 17.6%
26 | Cc1ccccc1C(=O)C[n+]1ccccc1C | -11.8% | 15.5% | -5.7% | -21.6% | 4.1% | 8.3%
27 | COC(=O)C(=O)C1CCc2ccc3ccccc3c2C1=O (centres undefined) | -5.8% | 2.3% | 24.2% | -4.65% | 2.3% | 38.5%
28 | O=C(Nc1ccc2c(c1)Cc1c(F)cccc1-2)C(F)(F)F | -4.8% | -16.4% | -3.95% | -7.95% | 9.45% | 11.2%
29 | COc1ccc(CNC(=O)CC(C)=O)cc1 | -6.7% | -17.5% | 3.35% | 7.25% | 13% | 0.95%
30 | CCCNC(=O)Oc1ccccc1C(=O)NCO | -3.5% | 0.4% | -9.35% | -14.1% | 16.8% | -6.4%
31 | CC(C)(C)C1CCC2(CC1)CCN(CCCN1CCOCC1)CC2 | 99% (active) | 98.4% (active) | 98.5% (active) | 97.3% (active) | 98.3% (active) | 97.8% (active)
32 | CC(=O)Nc1cc(C(=O)Nc2cc(C(=O)Nc3cc(C(=O)Nc4cc(C(=O)Nc5cc(C(=O)NCCC(=O)NCCCN(C)C)n(C)c5)n(C)c4)n(C)c3)n(C)c2)n(C)c1 | 9.7% | -41.5% | -18.6% | -4% | -31.9% | -37.8%
33 | CC(=O)Nc1ccc(C2NCc3cnc(C)nc3N2)cc1 (centres undefined) | 0.35% | -0.75% | 0.15% | -6.95% | 10.2% | 0.95%
34 | CC(C)(Oc1ccc(C(=O)c2ccc(Cl)cc2)cc1Cl)C(=O)N1CCN(c2ccccc2)CC1 | 2% | -46.1% | -0.85% | -55% | -9.2% | -5.9%
35 | NC1CC(=O)c2ccccc21 (centres undefined) | 15.2% | 4.8% | -5% | 8.95% | 2.75% | -37.6%
36 | Cc1[nH]c2c(C)ccc(C)c2c(=O)c1Br | -1.65% | 10% | -1% | -16.7% | -1.7% | 3.2%
37 | CCOC(=O)CSCC(C)C(=O)OC (centres undefined) | -0.3% | -0.5% | -2.7% | 7.2% | 2.5% | 2.25%
38 | O=C1OC(C(O)C(O)CO)C(O)C1O (centres undefined) | 8.2% and -17.4% | 7.7% and -27.4% | 1.35% and -34.2% | -16.9% and -32.7% | 14.4% and -0.9% | -23.7% and -1.8%
39 | CC(Oc1ccccc1)C(=O)NC(=S)Nc1cccc2ccccc12 (centres undefined) | -10.2% | -3.5% | -3.35% | -19.6% | 20.9% | 4.85%
